Consider 44 compounds from PubChem BioAssay AID2685 (National Center for Advancing Translational Sciences (NCATS), 2010).

About 2,100 (0.66%) of roughly 320,000 compounds were called active. Roughly 53% stayed inconclusive and do not appear here. Calls follow the shape of the dose curve; as a rule, active = well fitted inhibition curve with a large enough effect in the signal ratio, with a control signal flat (not every such curve was filed as active); inconclusive = small, poorly fitted or top-dose-only effect, or effect the other way, or a change in a side signal; inactive = flat fitted curve, though single readings scatter; the % refers to the signal ratio. The full list was thinned out, with actives kept by preference.
Potency is read from the fitted curve at half-maximal effect.

The assay can be described thus: qHTS Assay for Lipid Storage Modulators in Drosophila S3 Cells.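 As to cell number change: cells counted by Cell Tracker Red CMTPX staining in the red channel.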 As to lipid storage change, negative = inhibition: % is scaled to controls: 0 for no effect and ±100 for the full control effect. To be noted: BODIPY lipid droplet fluorescence, 18-24 h, cells fed with added oleic acid; cell number change: measured here: cell count max response; series mostly up to 46.1 µM; lipid storage change, negative = inhibition: at the top concentration. The gist of the method: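 Drosophila S3 cells loaded with oleic acid (400 uM, as added) and compounds at several concentrations; lipid droplets imaged by 488-nm laser-scanning cytometry, 500–530 nm intensity and object ratio to cell channel. Percent activity normalized to 20 uM Triacsin C.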
A general note: In qHTS, concentration-response curves come from the screen itself.
Regarding `O=C(Nc1ccccc1C(=O)NCCCN1CCOCC1)c1ccccc1`, the “lipid storage change, negative = inhibition” value was 12.1% (inactive) and the cell number change was 15.2%.
As to `O=C(O)CCN1C(=O)S/C(=C\c2cccnc2)C1=O`, the compound was called inactive and the cell number change is 3.35%.
As for `CCN(CC)S(=O)(=O)c1ccc(OCC(=O)NC(=O)c2ccccc2OC)c([N+](=O)[O-])c1`, the “lipid storage change, negative = inhibition” value was -8.1% (inactive) and the cell number change was 2.39%.
With `COc1ccc(C2CC3(CC(C)(C)NC(SC)=N3)Oc3cc(O)cc(C)c32)cc1` (centres undefined), the Potency was 23.1 µM (active) and the cell number change is 26.2%.
As to `COc1ccccc1C(=O)Nc1nnc(SCC(=O)NCc2ccco2)s1`, the Potency was 20.6 µM (active) and the cell number change was -7.8%.
As for `O=c1[nH]c(C2CCN(S(=O)(=O)c3ccccc3)CC2)nc2c1nnn2Cc1cccc(Cl)c1`, the outcome was inactive and the cell number change came out at 26.3%.
Turning to `O=C(COC(=O)c1ccccc1)NC1CCCC1`, the “lipid storage change, negative = inhibition” value was -8.07% (inactive) and the cell number change is -13.7%.
The like results for `COc1cccc(OC)c1C(=O)NC(C)c1ccccc1` (centres undefined) were, in that order, 2.45% (inactive) and 0.137%.
As to `Cc1c(C(=O)N2CCN(CCc3ccccn3)CC2)oc2ccc(F)cc12`, the “lipid storage change, negative = inhibition” value is -2.08% (inactive) and the cell number change is 0.99%.
The like results for `COc1cccc(-c2nc(CS(=O)(=O)CC(=O)NCc3ccccc3)c(C)o2)c1` were, in that order, 29.1% (inactive) and 1.69%.
Consider `O=C(Nc1cccc(F)c1)c1c(F)c(F)c(F)c(F)c1F`, for which the call was inactive.
In the case of `CCc1cccc(OCC(=O)Nc2ccccc2N2CCCC2)c1`, the compound was classed as inactive and the cell number change was -24.4%.
As to `COc1ccc(CC(=O)Nc2nc(-c3ccc(F)c(F)c3)cs2)cc1OC`, the Potency was 6.51 µM (active) and the cell number change was 21%.
For the compound `COCCNc1nnc(Cc2ccc(Cl)cc2)c(=O)[nH]1`, the “lipid storage change, negative = inhibition” value was -2.21% (inactive) and the cell number change came out at -0.278%.
As to `CNC(=S)N(CCCn1ccnc1)Cc1c(F)cccc1Cl`, the Potency was 3.26 µM (active) and the cell number change was found to be 21.2%.
With `COc1ccc(N(C(C)C(=O)NC2CCCCCC2)S(C)(=O)=O)cc1` (centres undefined), the Potency was 5.17 µM (active) and the cell number change stood at 22.1%.
Regarding `COc1ccc(NS(=O)(=O)c2cc(NC(=O)Cc3c(F)cccc3Cl)ccc2OC)cc1`, the “lipid storage change, negative = inhibition” value was 6.88% (inactive) and the cell number change turned out to be -6.83%.
Consider `COc1ccc(/C=C/C(=O)NC(C)CCc2ccccc2)cc1OC` (centres undefined), for which the “lipid storage change, negative = inhibition” value is -7.83% (inactive) and the cell number change is 0.149%.
As for `COc1ccc(N(C(=O)c2snc(C(N)=O)c2N)C(C(=O)NC2CCCCC2)c2ccc(F)cc2)c(OC)c1` (centres undefined), the Potency is 13 µM (active).
Consider `CCOC(=O)c1cc(CC)sc1/N=C/c1c(O)ccc2ccccc12`, for which the “lipid storage change, negative = inhibition” value was 21.6% (inactive) and the cell number change stood at 1.95%.
The like results for `COc1ccc(NS(=O)(=O)c2ccc3c(c2)oc(=O)n3C)cc1Cl` were, in that order, 4.42% (inactive) and 10.6%.
The like results for `COc1ccccc1CNc1ncc(-c2ccc(F)cc2)n1C` were, in that order, -18.1% (inactive) and -1.58%.
Regarding `CCO[C@H]1OC(C(=O)N2CCN(C)CC2)=C[C@@H](c2ccc(Br)cc2)[C@@H]1CCCO`, the “lipid storage change, negative = inhibition” value is 0.537% (inactive) and the cell number change is 4.76%.
Take `CCC(C)C1NC(=S)N(C2CCCCC2)C1=O` (centres undefined): the “lipid storage change, negative = inhibition” value was 3.53% (inactive) and the cell number change came to -20.3%.
As to `Cc1cccc(OCC(=O)N2CCN(C(=O)c3ccc([N+](=O)[O-])cc3)CC2)c1`, the “lipid storage change, negative = inhibition” value is 9.63% (inactive) and the cell number change was 2.07%.
Taken in the same sequence, the figures for `Cc1c(CNC(=O)C2CC2)c(-n2cccc2)n(Cc2ccccc2)c1C` were 12.7% (inactive) and 18.9%.
The like results for `Cc1ccc2c(c1)N(CC(=O)NCCC1=CCCCC1)C(=O)c1cccnc1O2` were, in that order, 0.185% (inactive) and 12.4%.
As to `CCOC(=O)c1sc(N2N=C(C)/C(=C\c3ccc(OCC(=O)OC)cc3)C2=O)nc1C`, the “lipid storage change, negative = inhibition” value is -3.19% (inactive) and the cell number change worked out at 0.316%.
For `CCCCn1c(N)c(N(CCOC)C(=O)C2CCN(S(=O)(=O)c3ccc(C)cc3C)CC2)c(=O)[nH]c1=O`, the lipid storage change, negative = inhibition is 17.2% [at 0.0737 µM] (inactive).
Turning to `COC(=O)c1ccc(C23CC4(C2)[C@H](CN(CC2CCCCC2)[C@@H]4c2ccccc2)C3c2ccccc2)cc1` (some centres undefined), the “lipid storage change, negative = inhibition” value was 11.9% (inactive) and the cell number change was 12.7%.
Taken in the same sequence, the figures for `CC(=O)N1CC2(NC(=O)c3ccccc3N2)c2ccccc21` (centres undefined) were -3.02% (inactive) and 1.06%.
Turning to `CCN1CCN(Cc2c(C)[nH]c3ccc(OC)cc3c2=O)CC1`, the result was inactive and the cell number change is 9.98%.
Regarding `Cc1ccc(S(=O)(=O)N2CCOC2CNC(=O)C(=O)NCCc2c[nH]c3ccccc23)cc1` (centres undefined), the cell number change is 24.7% and the lipid storage change, negative = inhibition was 6.05% [at 9.22 µM] (inactive).
With `CCOC(=O)c1ccc(NC(=O)CCc2nc(-c3ccc(C)cc3)no2)cc1`, the result was inactive.
For `Cc1ccn(CC(C)C(=O)O)n1` (centres undefined), the call was inactive and the cell number change is 3.92%.
For `Cc1[nH]n(-c2ccccc2)c(=O)c1C(=O)c1ccc([N+](=O)[O-])cc1`, the “lipid storage change, negative = inhibition” value is 16.3% (inactive) and the cell number change was determined as 5.62%.
Turning to `CC(Oc1ccc(Br)cc1)C(=O)Nc1ccc(N2CCOCC2)cc1N1CCOCC1` (centres undefined), the “lipid storage change, negative = inhibition” value was 8.89% (inactive) and the cell number change was -0.694%.
Regarding `CCCc1c(C(=O)N/N=C(/C)c2ccncc2)nnn1-c1nonc1N`, the “lipid storage change, negative = inhibition” value is 3.04% (inactive) and the cell number change stood at 8.62%.
For the compound `Cc1ccc(NC(=O)CCNS(=O)(=O)c2cccc3nonc23)cc1`, the “lipid storage change, negative = inhibition” value was 14.5% (inactive) and the cell number change was 12.6%.
On to `CCCC(=O)Nc1ccc(C(=O)N/N=C/c2ccc([N+](=O)[O-])o2)cc1`, for which the Potency is 14.6 µM (active) and the cell number change is -15.2%.
`Cc1ccc([N+](=O)[O-])cc1NC(=O)CCCOc1ccccc1`: the “lipid storage change, negative = inhibition” value was 4.91% (inactive) and the cell number change is 2.03%.
On to `O=S(=O)(c1cccc2nsnc12)N1CCN(Cc2ccccc2)CC1`, for which the Potency was 6.51 µM (active) and the cell number change was 1.32%.
Turning to `O=C(NC1CCCCC1)C1CCN(C(=O)c2ccccc2Cl)CC1`, the “lipid storage change, negative = inhibition” value is -5% (inactive) and the cell number change worked out at -4.35%.
For the compound `CCN(CC)c1ccc(/C=C(\C#N)C(N)=S)cc1`, the “lipid storage change, negative = inhibition” value is -22% (inactive) and the cell number change is -2.75%.
